# Results published in PubChem BioAssay (EPA / NIEHS).
# Inconclusive results are not listed. The source made the active and inactive calls. The calls were made as follows, unless noted: active = hit-call score of the fitted dose curve at least 0.9, where 1 is the maximum; inactive = score below 0.9.
# What was measured:
# [1] = ATG_TAL_CIS: Attagene CIS-FACTORIAL HepG2 Assay for human TAL Basal Promoter (AID 2282966); conditions: HepG2 Attagene cis-factorial TAL promoter reporter; actives raise or lower the signal;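 also: background control endpoint measuring basal TAL promoter reporter mRNA not a specific factor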
# Procedure, shortened: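 Endogenous transcription-factor activity is sensed in HepG2 cells through transfected cis-promoter reporter constructs. After 24 h dosing, reporter transcripts are quantified by RT-PCR and capillary electrophoresis. Gain or loss of signal is fitted relative to DMSO.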
# [2] = ATG_TGFb_CIS: Attagene CIS-FACTORIAL HepG2 Assay for human Transforming Growth Factor (TGF) (AID 2282967); conditions: HepG2 Attagene CIS TGFb reporter, mRNA transcription; actives raise or lower the signal
# Procedure, shortened: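 Bidirectional fitting relative to DMSO gave the endpoint. Underlying data: reporter mRNA from HepG2 cells carrying transiently transfected cis-regulated reporter constructs, harvested 24 h after dosing and analyzed by RT-PCR and capillary electrophoresis.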
# [3] = ATG_VDRE_CIS: Attagene CIS-FACTORIAL HepG2 Assay for human Vitamin D Receptor Element (VDRE) (AID 2282968); conditions: HepG2 VDRE cis-reporter transcription, actives raise or lower the signal
# Procedure, shortened: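 Transient MRTU transfection of HepG2, 24 h compound exposure. Readout: reporter transcripts via RT-PCR and capillary electrophoresis, fluorescence. Bidirectional fit vs DMSO.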
# [4] = target: Nuclear receptor subfamily 1 group I member 3 (Homo sapiens) (UniProt Q14994); assay: ATG_CAR_TRANS: Attagene TRANS-FACTORIAL HepG2 Assay for human Constitutive Androstane Receptor (CAR) (AID 2282969; active = hit-call score of the fitted dose curve at least 0.9, where 1 is the maximum;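 also: activators raise reporter mRNA above DMSO so AC50 marks induction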); conditions: HepG2 Attagene TRANS-FACTORIAL CAR reporter
# Procedure, shortened: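 Transiently transfected HepG2, multiplex TRANS reporters (CAR-Gal4 chimera driving GAL4-UAS reporter). 24 h dosing. Readout: reporter transcript by RT-PCR + capillary electrophoresis, fluorescence intensity; positive direction vs DMSO.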
# [5] = target: Estrogen receptor (Homo sapiens) (UniProt P03372); assay: ATG_ERa_TRANS: Attagene TRANS-FACTORIAL HepG2 Assay for human Estrogen Receptor alpha (ERa) (AID 2282970; active = hit-call score of the fitted dose curve at least 0.9, where 1 is the maximum); conditions: HepG2 Attagene TRANS ERa GAL4 reporter, mRNA
# Procedure, shortened: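 Transfected HepG2 cells carrying GAL4-UAS-driven reporter units were dosed for 24 hours. Total RNA was reverse-transcribed, reporter sequences PCR-amplified, FAM-labelled, HpaI-digested and resolved by capillary electrophoresis. Increases over DMSO control defined activity.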
# [6] = target: X-box-binding protein 1 (Homo sapiens) (UniProt P17861); assay: ATG_Xbp1_CIS: Attagene CIS-FACTORIAL HepG2 Assay for human X-box Binding Protein 1 (XBP1) (AID 2282972); conditions: HepG2 XBP1 cis-element reporter, Attagene multiplex; actives raise or lower the signal
# Procedure, shortened: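 Changes in reporter transcript abundance, read by RT-PCR and capillary electrophoresis, reflect endogenous transcription factor activity. Transfected HepG2 cells received compound for 24 hours; DMSO defined baseline for bidirectional analysis.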
# [7] = ATG_M_19_TRANS: Attagene TRANS-FACTORIAL HepG2 Assay for M19 Transcription Factor (Internal Marker) (AID 2282974; active = hit-call score of the fitted dose curve at least 0.9, where 1 is the maximum); conditions: HepG2 Attagene TRANS-FACTORIAL M19 internal marker reporter
# Procedure, shortened: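 Background-control readout: after 24 h chemical exposure of transfected HepG2 carrying GAL4-driven reporter units, RNA was reverse-transcribed, amplified, fluorescently labeled and sized by capillary electrophoresis; gain-of-signal fit against DMSO.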
# [8] = target: Steroid hormone receptor ERR1 (Homo sapiens) (UniProt P11474); assay: ATG_ERRa_TRANS: Attagene TRANS-FACTORIAL HepG2 Assay for human Estrogen-Related Receptor alpha (ERRa) (AID 2282971; active = hit-call score of the fitted dose curve at least 0.9, where 1 is the maximum); conditions: HepG2 Attagene TRANS reporter, ERRa transactivation
# Procedure, shortened: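 HepG2 cells were transiently transfected with multiple GAL4-UAS reporter units, then dosed with compound for 24 h. Total RNA was reverse-transcribed, reporter cDNA PCR-amplified and fluorescently labelled, and fragments resolved by capillary electrophoresis; induction was compared with DMSO.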
# [9] = ATG_GAL4_TRANS: Attagene TRANS-FACTORIAL HepG2 Assay for GAL4 (Internal Marker) (AID 2282976; active = hit-call score of the fitted dose curve at least 0.9, where 1 is the maximum); conditions: HepG2 Attagene TRANS GAL4 internal marker reporter
# Procedure, shortened: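 Fluorescence from capillary electrophoresis of labelled RT-PCR products quantifies reporter mRNA induction after 24 h dosing of HepG2 cells carrying transfected GAL4-UAS reporter transcription units. Vehicle DMSO serves as baseline.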
# [10] = target: Estrogen-related receptor gamma (Homo sapiens) (UniProt P62508); assay: ATG_ERRg_TRANS: Attagene TRANS-FACTORIAL HepG2 Assay for human Estrogen-Related Receptor gamma (ERRg) (AID 2282977; active = hit-call score of the fitted dose curve at least 0.9, where 1 is the maximum;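 also: hits increase reporter signal over DMSO so potencies reflect activators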); conditions: HepG2 Attagene TRANS reporter, ERRg transactivation
# Procedure, shortened: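 Readout: fluorescent reporter-mRNA fragments resolved by capillary electrophoresis after RT-PCR and HpaI cut. Cells: transiently transfected HepG2 carrying GAL4-UAS reporters driven by exogenous NR-Gal4 chimeras, dosed 24 h. Activity fitted upward relative to DMSO baseline.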
# Sequence of Estrogen-related receptor gamma (Homo sapiens) (P62508 whole entry, looked up, the tested form may be a part): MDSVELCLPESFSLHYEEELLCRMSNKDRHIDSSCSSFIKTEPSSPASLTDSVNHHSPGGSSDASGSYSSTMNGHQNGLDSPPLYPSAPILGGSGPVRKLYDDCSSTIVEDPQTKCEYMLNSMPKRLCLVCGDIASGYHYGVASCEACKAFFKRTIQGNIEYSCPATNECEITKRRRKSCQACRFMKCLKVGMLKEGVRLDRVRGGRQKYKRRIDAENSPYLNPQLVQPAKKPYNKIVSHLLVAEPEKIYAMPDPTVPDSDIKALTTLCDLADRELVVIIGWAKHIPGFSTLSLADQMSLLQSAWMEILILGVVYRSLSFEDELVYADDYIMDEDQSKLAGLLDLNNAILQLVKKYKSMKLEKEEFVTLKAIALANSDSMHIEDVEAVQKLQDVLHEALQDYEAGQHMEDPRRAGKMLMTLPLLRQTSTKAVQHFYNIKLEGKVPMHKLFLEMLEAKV
# Sequence of Estrogen receptor (Homo sapiens) (P03372 whole entry, looked up, the tested form may be a part): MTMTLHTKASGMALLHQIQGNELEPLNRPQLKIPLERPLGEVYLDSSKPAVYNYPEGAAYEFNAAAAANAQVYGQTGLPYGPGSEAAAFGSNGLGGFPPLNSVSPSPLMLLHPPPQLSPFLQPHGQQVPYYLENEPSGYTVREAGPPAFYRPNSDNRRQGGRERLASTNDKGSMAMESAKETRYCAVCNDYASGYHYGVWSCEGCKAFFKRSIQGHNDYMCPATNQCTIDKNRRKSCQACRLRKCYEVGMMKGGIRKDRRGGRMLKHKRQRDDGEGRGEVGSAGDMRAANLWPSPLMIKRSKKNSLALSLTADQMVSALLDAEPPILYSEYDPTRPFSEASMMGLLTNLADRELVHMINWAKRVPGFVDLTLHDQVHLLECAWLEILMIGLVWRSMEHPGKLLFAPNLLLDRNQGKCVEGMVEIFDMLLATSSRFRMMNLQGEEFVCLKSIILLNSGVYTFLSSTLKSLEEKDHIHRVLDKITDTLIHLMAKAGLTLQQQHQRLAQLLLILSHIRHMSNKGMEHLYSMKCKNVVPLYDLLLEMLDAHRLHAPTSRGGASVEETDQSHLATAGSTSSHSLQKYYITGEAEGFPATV
# Sequence of X-box-binding protein 1 (Homo sapiens) (P17861 whole entry, looked up): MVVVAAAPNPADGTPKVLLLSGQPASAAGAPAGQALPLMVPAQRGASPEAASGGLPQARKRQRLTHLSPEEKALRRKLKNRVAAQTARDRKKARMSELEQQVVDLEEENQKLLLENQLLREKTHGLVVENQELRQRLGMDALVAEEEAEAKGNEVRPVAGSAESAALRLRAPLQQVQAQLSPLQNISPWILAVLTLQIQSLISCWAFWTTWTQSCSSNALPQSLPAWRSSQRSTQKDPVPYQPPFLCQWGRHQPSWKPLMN
# Sequence of Nuclear receptor subfamily 1 group I member 3 (Homo sapiens) (Q14994 whole entry, looked up, the tested form may be a part): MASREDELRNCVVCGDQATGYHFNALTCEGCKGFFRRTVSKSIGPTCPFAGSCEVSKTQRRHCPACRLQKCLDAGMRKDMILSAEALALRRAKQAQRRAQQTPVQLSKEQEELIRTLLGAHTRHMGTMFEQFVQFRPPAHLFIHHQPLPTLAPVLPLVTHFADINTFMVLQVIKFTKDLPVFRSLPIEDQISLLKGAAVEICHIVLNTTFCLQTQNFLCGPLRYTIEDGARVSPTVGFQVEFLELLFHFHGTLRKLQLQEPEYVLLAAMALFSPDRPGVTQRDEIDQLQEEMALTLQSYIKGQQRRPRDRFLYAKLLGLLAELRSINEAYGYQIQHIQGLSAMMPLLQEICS
# Sequence of Steroid hormone receptor ERR1 (Homo sapiens) (P11474 whole entry, looked up, the tested form may be a part): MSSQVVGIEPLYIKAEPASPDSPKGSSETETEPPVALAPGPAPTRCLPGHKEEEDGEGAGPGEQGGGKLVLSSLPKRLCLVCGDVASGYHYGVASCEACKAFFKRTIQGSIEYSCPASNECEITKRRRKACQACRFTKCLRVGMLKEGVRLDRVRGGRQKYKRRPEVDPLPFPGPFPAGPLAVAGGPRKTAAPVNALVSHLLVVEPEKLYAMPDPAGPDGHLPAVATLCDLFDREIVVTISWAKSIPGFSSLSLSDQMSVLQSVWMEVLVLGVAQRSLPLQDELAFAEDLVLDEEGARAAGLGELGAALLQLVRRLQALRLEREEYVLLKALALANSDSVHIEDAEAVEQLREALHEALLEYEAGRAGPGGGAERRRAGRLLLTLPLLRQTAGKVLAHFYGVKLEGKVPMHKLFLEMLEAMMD
smiles,measurement,setting,value
CC(=O)OCCC1CCCCC1,outcome,[1],inactive
same,outcome,[2],inactive
same,outcome,[3],inactive
same,outcome,[4],inactive
same,outcome,[5],inactive
same,outcome,[6],inactive
same,outcome,[7],inactive
CCCCCCC1(C)CCC(=O)O1 (stereo unspecified),outcome,[1],inactive
same,outcome,[2],inactive
same,outcome,[3],inactive
same,outcome,[4],inactive
same,outcome,[5],inactive
same,outcome,[6],inactive
O=C(Cl)c1cc(C(=O)Cl)cc(C(=O)Cl)c1,outcome,[1],inactive
same,AC50,[2],132 µM (active)
same,AC50,[3],46 µM (active)
C=CC(=O)OCCOC(=O)C=C,outcome,[1],inactive
same,outcome,[2],inactive
same,AC50,[3],10.5 µM (active)
CC(C)c1ccc(C=O)cc1,outcome,[1],inactive
same,outcome,[2],inactive
same,outcome,[3],inactive
same,outcome,[4],inactive
CCCCCCCCCCOS(=O)(=O)O,outcome,[1],inactive
same,outcome,[2],inactive
same,outcome,[3],inactive
same,outcome,[4],inactive
same,outcome,[5],inactive
same,outcome,[6],inactive
same,outcome,[7],inactive
O=C1CCCN1CCO,outcome,[1],inactive
same,outcome,[2],inactive
same,outcome,[3],inactive
same,outcome,[4],inactive
same,outcome,[5],inactive
same,outcome,[6],inactive
same,outcome,[7],inactive
O=C1Nc2ccccc2C1(c1ccc(O)cc1)c1ccc(O)cc1,outcome,[1],inactive
same,outcome,[2],inactive
same,AC50,[3],17.8 µM (active)
CC(C)(C)C(=O)CCc1ccc(Cl)cc1,outcome,[1],inactive
same,outcome,[2],inactive
same,AC50,[3],41.2 µM (active)
same,outcome,[4],inactive
same,AC50,[5],17.7 µM (active)
same,outcome,[6],inactive
CCN(CC#N)c1cccc(C)c1,outcome,[1],inactive
same,outcome,[2],inactive
same,outcome,[3],inactive
same,outcome,[4],inactive
same,outcome,[5],inactive
same,outcome,[6],inactive
CC(C)=CCCC(C)C=O (stereo unspecified),outcome,[1],inactive
same,outcome,[2],inactive
same,AC50,[3],32 µM (active)
same,outcome,[4],inactive
same,outcome,[5],inactive
same,outcome,[6],inactive
same,outcome,[7],inactive
O=C(Oc1ccccc1)c1ccc2ccccc2c1O,outcome,[1],inactive
same,AC50,[2],49 µM (active)
same,AC50,[3],26.4 µM (active)
same,outcome,[4],inactive
same,outcome,[5],inactive
same,outcome,[8],inactive
same,AC50,[6],38.6 µM (active)
CC(C)CC(O)Cc1ccccc1 (stereo unspecified),outcome,[1],inactive
same,outcome,[2],inactive
same,outcome,[3],inactive
same,outcome,[4],inactive
same,outcome,[5],inactive
same,outcome,[6],inactive
same,outcome,[7],inactive
same,outcome,[9],inactive
O=c1n(CCO)c(=O)n(CCO)c(=O)n1CCO,outcome,[1],inactive
same,outcome,[2],inactive
same,outcome,[3],inactive
same,outcome,[4],inactive
same,outcome,[6],inactive
same,outcome,[7],inactive
same,outcome,[9],inactive
Nc1ccc(N=Nc2ccccc2)c(N)n1,outcome,[1],inactive
same,outcome,[2],inactive
same,AC50,[3],68.9 µM (active)
same,outcome,[4],inactive
same,AC50,[6],70.3 µM (active)
same,outcome,[7],inactive
C=CC(=O)NC(C)(C)CS(=O)(=O)O,outcome,[1],inactive
same,outcome,[2],inactive
same,outcome,[3],inactive
same,outcome,[4],inactive
same,outcome,[6],inactive
same,outcome,[7],inactive
same,outcome,[9],inactive
O=C1CCCC(=O)O1,outcome,[1],inactive
same,outcome,[2],inactive
same,outcome,[3],inactive
same,outcome,[4],inactive
same,outcome,[6],inactive
CCC(C)(C)C1CCCCC1OC(C)=O (stereo unspecified),outcome,[1],inactive
same,outcome,[2],inactive
same,outcome,[3],inactive
same,outcome,[4],inactive
same,outcome,[6],inactive
same,outcome,[9],inactive
CC(=O)C=CC1C(C)=CCC(C)C1(C)C (stereo unspecified),outcome,[1],inactive
same,outcome,[2],inactive
same,outcome,[3],inactive
same,outcome,[4],inactive
same,outcome,[5],inactive
same,outcome,[6],inactive
same,outcome,[9],inactive
same,outcome,[10],inactive
c1cc(N(CC2CO2)CC2CO2)ccc1OCC1CO1 (stereo unspecified),outcome,[1],inactive
same,outcome,[2],inactive
same,AC50,[3],36.8 µM (active)
same,outcome,[4],inactive
same,AC50,[6],12.9 µM (active)
same,outcome,[7],inactive
same,outcome,[10],inactive
O=C1CCCCCCCCCCC(=O)OCCO1,outcome,[1],inactive
same,outcome,[2],inactive
same,outcome,[3],inactive
same,outcome,[4],inactive
same,outcome,[5],inactive
same,outcome,[7],inactive
same,outcome,[9],inactive
NCCCN1CCN(CCCN)CC1,outcome,[1],inactive
same,outcome,[2],inactive
same,outcome,[3],inactive
same,outcome,[4],inactive
same,outcome,[5],inactive
same,outcome,[7],inactive
O=S(=O)(Oc1ccc(Cl)cc1Cl)c1ccccc1,outcome,[1],inactive
same,AC50,[2],63.4 µM (active)
same,AC50,[3],6.51 µM (active)
same,outcome,[4],inactive
same,AC50,[5],5.33 µM (active)
same,outcome,[6],inactive
same,outcome,[10],inactive
CCCCCCCCCCC=CC#N,outcome,[1],inactive
same,outcome,[2],inactive
same,outcome,[3],inactive
same,outcome,[4],inactive
same,outcome,[6],inactive
same,outcome,[7],inactive
Cc1cc(C)c(C)c(C)c1,outcome,[1],inactive
same,outcome,[2],inactive
same,outcome,[3],inactive
same,outcome,[4],inactive
same,outcome,[6],inactive
same,outcome,[7],inactive
same,outcome,[9],inactive
same,outcome,[10],inactive
C=CC(=O)OCCC(=O)O,outcome,[1],inactive
same,outcome,[2],inactive
same,outcome,[3],inactive
same,outcome,[4],inactive
same,outcome,[8],inactive
same,outcome,[6],inactive
same,outcome,[9],inactive
same,outcome,[10],inactive
N#[N+]c1ccc2c(S(=O)(=O)[O-])cccc2c1O,outcome,[1],inactive
same,outcome,[2],inactive
same,outcome,[3],inactive
same,outcome,[4],inactive
same,outcome,[8],inactive
same,outcome,[7],inactive
same,outcome,[9],inactive
same,outcome,[10],inactive
Cc1ccc(C(C)(C)C)cc1,outcome,[1],inactive
same,outcome,[2],inactive
same,outcome,[3],inactive
same,outcome,[4],inactive
same,outcome,[6],inactive
O=C1CCCCCN1SSN1CCCCCC1=O,outcome,[1],inactive
same,outcome,[2],inactive
same,outcome,[3],inactive
same,outcome,[4],inactive
same,outcome,[5],inactive
same,AC50,[6],187 µM (active)
same,outcome,[9],inactive
same,outcome,[10],inactive
O=c1cc(-c2ccccc2)oc2ccccc12,outcome,[1],inactive
same,outcome,[2],inactive
same,AC50,[3],30.5 µM (active)
same,outcome,[4],inactive
same,AC50,[6],82.8 µM (active)
same,outcome,[7],inactive
O=CN1CCCCC1,outcome,[1],inactive
same,outcome,[2],inactive
same,outcome,[3],inactive
same,outcome,[4],inactive
same,outcome,[7],inactive
same,outcome,[9],inactive
C=C(C)c1cccc(C(C)(C)N=C=O)c1,outcome,[1],inactive
same,outcome,[2],inactive
same,AC50,[3],0.377 µM (active)
same,outcome,[4],inactive
same,outcome,[6],inactive
same,outcome,[7],inactive
